Rows were chosen to be rich in hits. Some 7.5% of all compounds tested hit in one or more screens of this group.
SMN2 splice up – increases expression of the SMN2 splice variant; HEK293 SMN2-luciferase splicing reporter, luminescence, 30-36 h; Potency, µM (doses to about 46.1 µM), for inactives: at the top dose activity change, positive = activation, actives largely listed as activators; hit rate 2.8% among 210,000; note: % of control where 0% means no effect; nearly all actives have a fitted effect of over 55% in size
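qHTS luciferase splicing reporter: luminescence rises when SMN2 exon 7 is included in transfected HEK293 cells. Compound exposure lasted 30-36 h at 37C, with 4.5 mM final sodium butyrate as control, followed by a ONE-Glo read.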
ELG1 genotoxic – induces genotoxicity in HEK293T cells with luciferase-tagged ELG1. HEK293T ELG1-luciferase reporter, luminescence, 16 h. Potency, µM (top dose mostly 46 µM), inactives show at the highest dose activity change, positive = activation, usual class: activators. hit rate 1.3% among 330,000. AID 504466; note: % of control where 0% means no effect; nearly all actives have a fitted effect of over 60% in size
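Reporter readout depends on ELG1 protein level, which increases with genetic stress. After 16 hr compound exposure at 37 °C, luciferase activity was quantified using ONE-Glo.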
Luc counter – blocks Kinase-Glo luciferase, a counter-screen artifact | Q27757 | Kinase-Glo luciferase, ATP luminescence, 8 min | Potency, µM (highest dose often 38.3 µM), without a hit: at the top dose activity change, negative = inhibition, actives largely listed as inhibitors | hit rate 0.28% among 200,000; note: % is set by controls: 0 for no effect and ±100 for the full control effect; nearly all actives have a fitted effect of over 60% in size
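Light output from Kinase-Glo luciferase with luciferin and 10 uM ATP in 50 mM imidazole pH 7.2, KCl, MgCl2, Tween 20, BSA; compound pin-delivered, 8-min ambient incubation, then luminescence read.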
NPC1 prom act – activators of NPC1 promoter | Potency, µM (titrated, usually from 9.22 µM), for inactives: at the highest dose activation, usual class: activators | Huh7 NPC1 promoter luciferase reporter, 24 h | hit rate 2.4% among 320,000; note: % of control where 0% means no effect; nearly all actives have a fitted effect of over 60% in size
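Luciferase expression driven by the NPC1 promoter was measured in stably transfected Huh7 cells after a 24 h compound incubation, using a luciferase reagent and a luminescence read.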
FLuc modulator – counter-screen for miR-21 project: firefly luciferase inhibitors or activators; purified FLuc, Km substrates, luminescence inhibition; Potency, µM (top dose mostly 57.5 µM), without a hit: top-dose activity change, negative = inhibition, hits mostly inhibitors; hit rate 6.9% among 360,000; AID 588342;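 note: plate controls were vehicle for no effect and reference inhibitor for full effect; nearly all actives have a fitted effect of over 55% in size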
Target sequence (P08659 whole entry, looked up): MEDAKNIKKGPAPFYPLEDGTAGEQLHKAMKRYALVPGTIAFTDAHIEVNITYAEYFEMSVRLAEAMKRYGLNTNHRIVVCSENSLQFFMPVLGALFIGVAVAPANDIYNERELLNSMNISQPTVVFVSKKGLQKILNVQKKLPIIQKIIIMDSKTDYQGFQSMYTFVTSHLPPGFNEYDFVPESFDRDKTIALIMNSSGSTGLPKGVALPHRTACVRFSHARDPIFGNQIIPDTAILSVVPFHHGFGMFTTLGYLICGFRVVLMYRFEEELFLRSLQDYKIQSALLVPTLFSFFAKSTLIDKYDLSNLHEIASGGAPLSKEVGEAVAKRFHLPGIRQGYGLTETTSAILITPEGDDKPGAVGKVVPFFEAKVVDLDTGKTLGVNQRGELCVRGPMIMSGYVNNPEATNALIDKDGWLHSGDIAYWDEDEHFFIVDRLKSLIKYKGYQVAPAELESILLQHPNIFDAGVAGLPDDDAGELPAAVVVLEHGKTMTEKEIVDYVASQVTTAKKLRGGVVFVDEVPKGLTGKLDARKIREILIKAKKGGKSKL
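Biochemical qHTS of compounds, final roughly 60 µM downward over six points, against 10 nM purified firefly luciferase using Km concentrations of substrates (10 uM D-luciferin, 10 uM ATP) in Tris acetate pH 7.5 buffer; luminescence output.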
Rab9 promoter act – Rab9 promoter activation; Huh7 Rab9 promoter-luciferase reporter, luminescence, 24 h; Potency, µM (top dose mostly 9.22 µM), inactives show at the top dose activation, negative = inhibition, actives largely listed as activators; hit rate 2.8% among 320,000; note: % of control where 0% means no effect; nearly all actives have a fitted effect of over 60% in size
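Steps: seed 1500 Huh7 Rab9-luc cells per well, rest 2 h at 37 °C; add compound in DMSO; incubate 24 h; add luciferase reagent, 10 min ambient; read luminescence.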
An asterisk follows results filed as active; ? = inconclusive; / = not tested or not shown; [ ] = dose if it differs, or a comment. Calls come from the whole dose curve; as a rule, active = well fitted curve in the direction sought with a large enough effect; inconclusive = small, poorly fitted or top-dose-only effect, or another doubt; inactive = no such curve, though single readings can be large; an effect the other way counts as inactive or inconclusive. Potency is the fitted concentration of half-maximal effect.

SMILES	SMN2 splice up	ELG1 genotoxic	Luc counter	NPC1 prom act	FLuc modulator	Rab9 promoter act
CN(C)c1ccc(C(=O)OCC(=O)NCCNC(=O)COC(=O)c2ccc(N(C)C)cc2)cc1	/	?	/	4µM*	4.8µM*	1.4µM*
CNC(=O)Nc1ccccc1C(=O)NCc1ccccc1	-9%	2%	-2%	1%	0%	0%
O=C(/C=C/c1c(F)cccc1Cl)Nc1ccncc1	-23%	16%	0%	29%	7.6µM*	?
Cc1ccn2cc(CNS(=O)(=O)c3cccs3)nc2c1	/	8%	/	16%	-19%	28%
O=C(NC(=S)Nc1cccc(S(=O)(=O)NC2=NCCC2)c1)c1cc(-c2ccco2)nc2ccccc12	/	9%	/	-24%	19µM*	-27%
Cc1ccc2nc(/C=C/c3cccc(F)c3)ccc2c1	10µM*	1.8µM*	-3%	3.5µM*	1.2µM*	2µM*
Cc1cc(C)c2oc(C(=O)Nc3sc4c(c3C(=O)NCc3ccco3)CCCC4)cc(=O)c2c1	4%	/	/	/	-1%	/
COc1ccc(C(=O)Nc2cccnc2Cl)cc1OC	/	8%	/	1%	0%	1%
COc1ccccc1C(=O)NC1=NC(c2ccc(Br)cc2)CC(=O)N1 (configuration not stated)	11µM*	/	/	/	4.8µM*	/
COc1ccc(NC(=O)Cn2nnc(C(=O)NCc3cccs3)c2N)cc1	-17%	?	/	1%	-1%	0%
COc1ccc(Cc2nnc(N/N=C/c3ccc(O)cc3)[nH]c2=O)cc1OC	-86%	16%	3%	-34%	-3%	-32%
Cc1ccc(NC(=O)c2ccc3snnc3c2)cc1C	20µM*	?	/	?	15µM*	?
COCCNc1cc(N2CCN(C3CCCCC3)CC2)c2noc3c2c1C(=O)c1ccccc1-3	-6%	/	/	/	6%	/
CC(=O)c1cc(-c2ccccc2)n(CCC(=O)Nc2ccc(C(C)C)cc2)c1C	/	/	/	/	1%	/
Cc1ccc(C2=NOC(=O)/C2=C\c2ccc(C)o2)cc1	/	?	/	18%	?	0%
CC1CCN(CCCNC(=O)c2cc3sccc3n2C)CC1	/	3%	/	0%	-3%	-8%
O=C(CN1CCN(Cc2ccccc2)CC1)Nc1ccc(Br)cc1	/	2%	/	-2%	0%	-2%
O=C(O)c1ccc(N/N=C/C=C/c2ccccc2)cc1	/	?	/	0.32µM*	0.6µM*	0.25µM*
COc1ccc(/C(C)=N/Nc2ccc(C(=O)O)cc2)c(OC)c1	16µM*	?	-2%	?	7.6µM*	1.8µM*
O=C(c1ccc(-c2ccccc2)cc1)N1CCN(c2ccccn2)CC1	-25%	-9%	-1%	-6%	-17%	-2%
Nc1ncnc2c1nc(Br)n2C1OC2COP(=O)(O)O[C@@H]2C1O (some centres not stated)	/	/	/	0%[46.1 µM]	/	2%[46.1 µM]
CC(C)(C)c1ccc(-c2nc3cc(N)ccc3o2)cc1	/	1.3µM*	/	0.32µM*	0.43µM*	0.63µM*
COc1ccc(NC(=O)Cc2c(F)cccc2Cl)cc1	?	?	-1%	20%	?	22%
CC(C)c1ccc(S(=O)(=O)NC2CCS(=O)(=O)C2)cc1 (configuration not stated)	/	0%	/	-1%	4%	-9%
CCOC(=O)c1sc(=NC(=O)c2cccc(OC)c2)n(C)c1C	/	15%	/	3.5µM*	?	1.6µM*
CCOC(=O)c1c(N)sc(C(=O)Nc2ccc3c(c2)OCO3)c1C	-43%	0.37µM*	4.5µM*	0.32µM*	0.43µM*	0.1µM*
CCOC(=O)c1c(C)[nH]c(N=Nc2ccccc2C)c1C	19%	23µM*	-4%	28%	15µM*	?
Cc1ccc2c(CN(C)Cc3cccc(F)c3)cc(=O)oc2c1C	/	3%	/	14%	?	-3%[1.84 µM]
O=C(COc1ccc(Cl)cc1[N+](=O)[O-])NC1CCCCC1	11µM*	?	1%	?	11µM*	1.4µM*

Source: PubChem (National Center for Advancing Translational Sciences (NCATS))
